Test results: the supplement of paper PMC11732987, “Enantioselective OTUD7B fragment discovery through chemoproteomics screening and high-throughput optimisation” (Communications Chemistry, 2025)

How the values were obtained:
Assay in all cases: log2 ratio of Biotin-Ahx-Ub-VS probe labelling (compound/DMSO); higher = less target engagement, active = hit call of the paper (q ≤ 0.05, log2 ratio ≤ -1)
Conditions in all cases: treatment time: 3 h
[1] = compound: CCC1N(CCc2sccc12)C(=O)CCl
In short: (§1)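 HEK293T lysate (495 µg per sample, in Tris/CHAPS/IGEPAL buffer with protease inhibitors) was exposed in triplicate to compound at 50 or 200 µM, or to DMSO, for 3 h, then to Biotin-Ahx-Ub-VS (0.5 µM final) for 1 h. The labelled DUBs were enriched on NeutrAvidin, digested with LysC and trypsin, and analysed by diaPASEF LC-MS/MS. Average base-two log ratios of compound over DMSO came from median-normalised label-free quantities by unpaired t-test. Only proteins with at least 2 unique peptides were used.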

[2] = compound: CN1c2ccccc2C(CS1(=O)=O)NC(=O)CCl
In short: as §1

[3] = compound: Cl.ClCC(=O)N1CCc2ncncc2C1
In short: as §1

[4] = compound: Cl.Cn1ncc2C(CCCc12)NC(=O)CCl
In short: as §1

[5] = compound: ClCC(=O)NC1CCOc2ccccc12
In short: as §1

[6] = compound: ClCC(=O)NC1CCCc2ccccc12
In short: (§2)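 In triplicate, 495 µg portions of HEK293T lysate in Tris/CHAPS/IGEPAL buffer with protease inhibitors received compound across a concentration series or vehicle for 3 h, followed by 1 h with 0.5 µM final Biotin-Ahx-Ub-VS. After NeutrAvidin enrichment and LysC/trypsin digestion, the labelled deubiquitinases were measured by diaPASEF LC-MS/MS and quantified label-free in Spectronaut with global-median normalisation. Each value is an average compound-to-vehicle ratio from an unpaired t-test, expressed as log2 and restricted to proteins having two or more unique peptides.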

[7] = compound: ClCC(=O)N[C@@H]1CCCc2ccccc12
In short: as §2

[8] = compound: ClCC(=O)N[C@H]1CCCc2ccccc12
In short: as §2

[9] = compound: CCC1N(CCc2cc(OC)c(Cl)cc12)C(=O)CCl
In short: as §1

[10] = compound: CCCC1N(CCc2cc(OC)c(OC)cc12)C(=O)CCl
In short: as §1

[11] = compound: CN(Cc1cccc(Br)c1)C(=O)CCl
In short: as §1

[12] = compound: CN(Cc1cccc(OCc2ccccc2C)c1)C(=O)CCl
In short: as §1

[13] = compound: CN(Cc1ccccc1)C(=O)CCl
In short: as §1

[14] = compound: COc1ccc(CN(C)C(=O)CCl)cc1
In short: as §1

[15] = compound: COc1cccc(CN(CCCc2ccccc2)C(=O)CCl)c1
In short: as §1

[16] = compound: ClCC(=O)N1CCc2cc(Cl)c(Cl)cc2C1
In short: as §1

[17] = compound: ClCC(=O)N1CCc2nc(ncc2C1)-c1ccccc1
In short: as §1

[18] = compound: ClCC(=O)N1CCc2nocc2C1
In short: as §1

[19] = compound: ClCC(=O)N1CCc2scc(Br)c2C1
In short: as §1

[20] = compound: ClCC(=O)NC(C1CCCC1)c1cccs1
In short: as §1

Measured: log2 ratio of Biotin-Ahx-Ub-VS probe labelling

COPS5 (UniProt Q92905)
Sequence of UniProt Q92905 (Q92905 whole entry, looked up): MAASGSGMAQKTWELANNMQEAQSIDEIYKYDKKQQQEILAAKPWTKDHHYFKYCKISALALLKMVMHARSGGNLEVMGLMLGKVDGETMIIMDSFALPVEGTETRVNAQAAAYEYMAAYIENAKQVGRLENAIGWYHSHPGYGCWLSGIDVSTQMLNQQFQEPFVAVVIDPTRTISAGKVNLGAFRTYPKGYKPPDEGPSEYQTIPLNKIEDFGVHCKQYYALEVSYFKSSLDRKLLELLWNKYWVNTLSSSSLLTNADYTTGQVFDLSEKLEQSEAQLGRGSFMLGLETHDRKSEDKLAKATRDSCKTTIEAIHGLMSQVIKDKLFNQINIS
inactive: [1]; compound concentration: 50uM -0.164 | [1]; compound concentration: 200uM 0.0997 | [2]; compound concentration: 50uM -0.182 | [2]; compound concentration: 200uM 0.168 | [3]; compound concentration: 50uM -0.296 | [3]; compound concentration: 200uM -0.179 | [4]; compound concentration: 50uM -0.177 | [4]; compound concentration: 200uM -0.131 | [5]; compound concentration: 50uM 0.175 | [5]; compound concentration: 200uM -0.0253 | [6]; compound concentration: 0.78uM 0.0364 | [6]; compound concentration: 1.56uM -0.0289 | [6]; compound concentration: 3.13uM -0.0264 | [6]; compound concentration: 6.25uM 0.0604 | [6]; compound concentration: 12.5uM -0.134 | [6]; compound concentration: 25uM -0.0881 | [6]; compound concentration: 50uM -0.183 | [6]; compound concentration: 100uM -0.315 | [6]; compound concentration: 200uM -0.041 | [7]; compound concentration: 0.78uM -0.237 | [7]; compound concentration: 1.56uM -0.152 | [7]; compound concentration: 3.13uM -0.15 | [7]; compound concentration: 6.25uM 0.209 | [7]; compound concentration: 12.5uM -0.0611 | [7]; compound concentration: 25uM -0.26 | [7]; compound concentration: 50uM -0.29 | [7]; compound concentration: 100uM -0.155 | [7]; compound concentration: 200uM 0.052 | [8]; compound concentration: 0.78uM -0.209 | [8]; compound concentration: 1.56uM 0.0351 | [8]; compound concentration: 3.13uM -0.059 | [8]; compound concentration: 6.25uM -0.0717 | [8]; compound concentration: 12.5uM 0.171 | [8]; compound concentration: 25uM 0.148 | [8]; compound concentration: 50uM -0.0575 | [8]; compound concentration: 100uM 0.0499 | [8]; compound concentration: 200uM -0.0918 | [9]; compound concentration: 50uM 0.0938 | [9]; compound concentration: 200uM 0.311 | [10]; compound concentration: 50uM -0.111 | [10]; compound concentration: 200uM 0.0826 | [11]; compound concentration: 50uM 0.118 | [11]; compound concentration: 200uM -0.11 | [12]; compound concentration: 50uM -0.375 | [12]; compound concentration: 200uM -0.104 | [13]; compound concentration: 50uM -0.103 | [13]; compound concentration: 200uM 0.0593 | [14]; compound concentration: 50uM 0.00458 | [14]; compound concentration: 200uM -0.13 | [15]; compound concentration: 50uM -0.0338 | [15]; compound concentration: 200uM -0.0977 | [16]; compound concentration: 50uM -0.307 | [16]; compound concentration: 200uM -0.222 | [17]; compound concentration: 50uM -0.406 | [17]; compound concentration: 200uM 0.395 | [18]; compound concentration: 50uM -0.35 | [18]; compound concentration: 200uM 0.152 | [19]; compound concentration: 50uM -0.23 | [19]; compound concentration: 200uM -0.704 | [20]; compound concentration: 50uM 0.21 | [20]; compound concentration: 200uM -0.0541

PRPF8 (UniProt Q6P2Q9)
inactive: [1]; compound concentration: 50uM -0.0394 | [1]; compound concentration: 200uM -0.112 | [2]; compound concentration: 50uM -0.0921 | [2]; compound concentration: 200uM -0.054 | [3]; compound concentration: 50uM 0.0381 | [3]; compound concentration: 200uM -0.119 | [4]; compound concentration: 50uM 0.0788 | [4]; compound concentration: 200uM 0.0562 | [5]; compound concentration: 50uM 0.0594 | [5]; compound concentration: 200uM -0.157 | [6]; compound concentration: 0.78uM -0.034 | [6]; compound concentration: 1.56uM -0.0309 | [6]; compound concentration: 3.13uM -0.104 | [6]; compound concentration: 6.25uM -0.01 | [6]; compound concentration: 12.5uM -0.0322 | [6]; compound concentration: 25uM -0.101 | [6]; compound concentration: 50uM -0.0882 | [6]; compound concentration: 100uM -0.0511 | [6]; compound concentration: 200uM -0.0422 | [7]; compound concentration: 0.78uM -0.0504 | [7]; compound concentration: 1.56uM -0.022 | [7]; compound concentration: 3.13uM -0.0939 | [7]; compound concentration: 6.25uM -0.0748 | [7]; compound concentration: 12.5uM -0.0604 | [7]; compound concentration: 25uM -0.0428 | [7]; compound concentration: 50uM -0.086 | [7]; compound concentration: 100uM -0.0702 | [7]; compound concentration: 200uM -0.137 | [8]; compound concentration: 0.78uM -0.0339 | [8]; compound concentration: 1.56uM -0.0293 | [8]; compound concentration: 3.13uM -0.049 | [8]; compound concentration: 6.25uM 0.0146 | [8]; compound concentration: 12.5uM -0.0785 | [8]; compound concentration: 25uM -0.109 | [8]; compound concentration: 50uM -0.0661 | [8]; compound concentration: 100uM -0.111 | [8]; compound concentration: 200uM -0.149 | [9]; compound concentration: 50uM 0.0405 | [9]; compound concentration: 200uM 0.131 | [10]; compound concentration: 50uM -0.0761 | [10]; compound concentration: 200uM -0.182 | [11]; compound concentration: 50uM -0.00418 | [11]; compound concentration: 200uM 0.0824 | [12]; compound concentration: 50uM -0.075 | [12]; compound concentration: 200uM 0.0126 | [13]; compound concentration: 50uM -0.0842 | [13]; compound concentration: 200uM 0.108 | [14]; compound concentration: 50uM 0.0375 | [14]; compound concentration: 200uM 0.065 | [15]; compound concentration: 50uM 0.00751 | [15]; compound concentration: 200uM 0.0603 | [16]; compound concentration: 50uM 0.0965 | [16]; compound concentration: 200uM 0.0914 | [17]; compound concentration: 50uM 0.046 | [17]; compound concentration: 200uM 0.0608 | [18]; compound concentration: 50uM -0.0702 | [18]; compound concentration: 200uM 0.00362 | [19]; compound concentration: 50uM -0.00317 | [19]; compound concentration: 200uM 0.0413 | [20]; compound concentration: 50uM 0.122 | [20]; compound concentration: 200uM -0.028
